# Compounds without any hit were thinned out: in the full panel of roughly 79,000, 15% have a hit. Values without a mark were called inactive. Calls of active or inactive are those of the source. Cut-off read from the data, not from the text of the source: active = growth inhibition above about 70%; inactive = the rest.
# Assays:
# [1] = NCI Yeast Anticancer Drug Screen. Data for the rad50 strain (AID 155);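 note: 0% = growth of vehicle-only cultures of the same strain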; details: S. cerevisiae rad50 strain growth inhibition; at 50.0 µM; hits give high values
# How it was run: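 Readout: growth inhibition relative to vehicle-treated cultures. Compound exposure was carried out in a genetically defined yeast strain deficient in DNA damage repair.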
# [2] = NCI Yeast Anticancer Drug Screen. Data for the mec2-1 strain (AID 157); details: S. cerevisiae mec2-1 strain, at 50.0 µM, hits give high values
# How it was run: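 Yeast mec2-1 mutant treated with compound. Readout: growth inhibition vs vehicle controls.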
# [3] = NCI Yeast Anticancer Drug Screen. Data for the sgs1 mgt1 strain (AID 161);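 note: 0% = growth of cultures given vehicle only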; details: S. cerevisiae sgs1 mgt1 strain, at 50.0 µM, hits give high values
# How it was run: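 Mutant yeast exposed to compound; growth scored against vehicle-only wells.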
# [4] = NCI Yeast Anticancer Drug Screen. Data for the cln2 rad14 strain (AID 165);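 note: 0% = growth equal to vehicle treated cultures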; details: S. cerevisiae cln2 rad14 strain, at 50.0 µM, hits give high values
# How it was run: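 cln2 rad14 yeast strain; compound exposure; growth inhibition read vs vehicle controls.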
# [5] = NCI Yeast Anticancer Drug Screen. Data for the bub3 strain (AID 167); details: S. cerevisiae bub3 mutant strain, at 50.0 µM, hits give high values
# How it was run: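 Readout: yeast growth inhibition, expressed relative to vehicle-only wells. The test organism is a mutant strain from a panel with lesions in DNA repair or checkpoint genes.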
# [6] = NCI Yeast Anticancer Drug Screen. Data for the mlh1 rad18 strain (AID 175); details: S. cerevisiae mlh1 rad18 strain growth inhibition; at 50.0 µM; hits give high values
# How it was run: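 Yeast w/ defined DNA-repair lesions; compound exposure; growth vs vehicle controls → % inhibition.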
SMILES,growth inhibition [1] [%],growth inhibition [2] [%],growth inhibition [3] [%],growth inhibition [4],growth inhibition [5] [%],growth inhibition [6] [%]
C/C(=N\Nc1ccc([N+](=O)[O-])cc1)C(=O)N(C)Nc1ccccc1,-6,-54.2,-38,-5.7%,-59.7,-5.4
CC1(C)OC2COC(CNS(C)(=O)=O)C2O1 (stereo not given),12.2,-12.2,-9.2,5.1%,2.85,28.4
CCC(C(N)=O)C(C)(C)C (stereo not given),-0.15,-12.2,-4.7,7.3%,12.3,-1.2
Cc1cc(N(CCO)CCO)c2ccc3cc4ccccc4cc3c2n1,38.5,16.6,9.35,8.3%,18.3,23.9
COC(SC)(SC)c1cc(-c2c(Cl)cccc2Cl)no1,-7.25,-7.55,-3.1,4.3%,27.6,-4.15
O=C(NCC1=NCCN1)c1ccccc1,2.3,-2.7,-13.7,12%,6.45,10.7
c1ccc2c3c(ccc2c1)CCC3,-20.9,-42.9,-35,10%,-25.4,-12.4
Cn1cnc(=O)c2n[nH]nc21,3.95,16.6,-1.1,-1.45%,-11.4,0.65
COc1cc([N+](=O)[O-])ccc1NC(=O)Nc1c(C)n(C)n(-c2ccccc2)c1=O,-17.1,1.75,-8.3,92.6% (active),0.15,6.25
Cc1ccc(S(=O)(=O)/C=C\S(=O)(=O)c2ccc(C)cc2)cc1,-7.35,-3.15,5.15,-28.4%,3.15,2.7
Cc1[nH]c2c(O)ccc(O)c2c1C,-1.05,-9.45,-9.15,-20.6%,-8,4.9
NCCCc1ccc(C(=O)O)cc1,-23.8,1.85,-0.5,-40.2%,5.85,7.75
C=CC(OC(=O)/C=C/C)OC(=O)/C=C/C,16.9,0.85,6.8,12.6%,20.1,21.6
CCCCCCOC(=O)C[C@H]1C[C@H](C(=O)OCCCCCC)C1(C)C,-4.45,-15.6,1.8,-36.6%,-21.1,-7.3
O=[N+]([O-])c1ccc2nc(NCCCO)c3ccccc3c2c1,8.2,11.3,3.85,-0.9%,12.1,12.1
CCCNc1nc2c(s1)c1c(O)c3c(O)c(C)c4c(c32)C(=O)C(C)(O/C=C\C(OC)C(C)C(OC(C)=O)C(C)C(O)C(C)C(O)C(C)/C=C/C=C(/C)C(=O)N1)O4 (stereo not given),8.75,9.7,3.2,10.2%,14.2,17.3
CC1=C/C(=N\NC(N)=S)C(C(O)(C(F)(F)F)C(F)(F)F)C(C)(C)C1 (stereo not given),65.9,30.6,47,20.2%,41.5,59.8
O=C(O)CCNCCCCNCCC(=O)O,6.2,-11.8,-23.9,-1.5%,-22.6,-22.3
COc1cc2cc(OC)c3cc4c(cc3c2c(OC)c1OC)OCO4,12.2,11.1,19.2,7.3%,6.6,5.65
Oc1ccc2ccccc2c1Br,45.9,55.5,40.2,26.1%,44.2,35.6

SMILES,growth inhibition [1] [%],growth inhibition [2] [%],growth inhibition [3] [%],growth inhibition [4],growth inhibition [5] [%],growth inhibition [6] [%]
CC(=O)/C=C\C1CC2C=CC1C2 (stereo not given),-11.6,-10.2,3.65,17.1%,-20.4,31.6
COc1ccccc1C=NC12CC3CC(CC(C3)C1)C2,-29.2,-12.6,2.55,1.9%,-4.2,-16.6
Cc1ccc(P(=O)(O)O)cc1C,-18.2,-7.3,0.3,-2.1%,-7.75,-10.4
CC1C/C=C2\CSC(NC(=O)/C3=C\N(C/C=C/C=C/C(O)CC(O)CC(=O)N3)C2=O)C(=O)O1 (stereo not given),13.7,11.7,22.2,19%,17.5,18.2
C=CCCCCCCCCC(=O)OC,-11.8,-17.9,10.2,-10.5%,-5.1,-31.4
Cc1cc(NC(=O)N(CCCl)N=O)c(C)cc1NC(=O)c1ccccc1,24.5,-22.5,40.5,-3.4%,-0.5,55.2
Cn1c(=O)c2c(nc(Cl)n2C)n(C)c1=O,42.5,14.5,-16.1,-29.3%,-7.65,28.9
CCCC(C)c1ccc(OCc2ccc(C)cc2)cc1 (stereo not given),1.6,-4.25,-18.1,13.8%,-1.05,-4.9
COc1ccccc1NC(=O)CC(=O)N1N=C(N2c3ccccc3Sc3ccccc32)CC1c1ccccc1 (stereo not given),2.55,3.2,-2.15,22.7%,12.4,-66.5
CC(C)=C1C(=O)C[C@]2(C)C/C=C(\C)CC/C=C(\C)CC[C@@H]12,39.5,40.9,62.5,46.2%,58.9,38.8
Nc1ncnc(N)c1NC(=O)c1ccc(CCc2ccccc2)c(Cl)c1,-3.9,37.1,21.6,-14.2%,4.1,-4.35
COc1ccc(-n2c(C)nc3c(cnn3CN3CCCCC3)c2=O)cc1,4,-0.95,-1.25,-4.05%,8.75,13.5
CC(C)c1ccc(OC(=N)c2ccccc2)cc1,1.5,-7.35,-9.45,-3.95%,7.85,3.6
CN(C)C=Nc1cccc2cnccc12,24.7,3.4,14.5,21.2%,13.1,-16.7
CC1=NN(C)C(=O)C1,1.45,3.3,1.9,-0.4%,-3.05,9.25
CC(C)CC(C)(O)C#CC(C)(O)CC(C)C (stereo not given),-1.8,-25.4,-12.7,-31.4%,4.55,-22.2
COC1c2ccccc2C(C)(C)c2nc3ccccc3cc21 (stereo not given),-1.05,-10,-4.6,-38%,1.6,-3.1
COC(=O)O[C@H]1CC[C@@]2(C)C(=CC[C@H]3[C@@H]4CC[C@H]([C@H](C)CCCC(C)C)[C@@]4(C)CC[C@@H]32)C1,-21.6,-29.8,-5.6,6.75%,-11.8,-5.3
O=C(O)CCCCCCCCCC(=O)O,-15.1,-17.5,0,-24.9%,-7.7,9.05
CC1(C)CC23C4COC(=O)C2CCC1C3CC4=O (stereo not given),-7.25,-18.1,20.4,-0.7%,-0.25,-21.4
